Test results as given in PubChem BioAssay AID743295 (Broad Institute, 2014).
Entries with a potency or affinity are not part of this list. The source made the active and inactive calls.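 The calls were made as follows: active = compounds lowering caspase 7 signal with dose, half-maximal concentration at most twice the top valid dose; inconclusive = flat fit with 30 to 70% inhibition, or poor fit; inactive = the rest.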

Biological target: Caspase-7 (Homo sapiens) (UniProt P55210)
Experiment: caspase-7 enzyme inhibition, selectivity check – biochemical, DEVD-R110 fluorescence, cherry-pick, selectivity assay for caspase-6 inhibitor project, dose response (AID 743295)
Conditions: purified caspase-7, DEVD-R110 cleavage fluorescence; series mostly up to 35 µM; activity change, negative = inhibition: at the top concentration

Chain of Caspase-7 (Homo sapiens) (P55210 whole entry, looked up): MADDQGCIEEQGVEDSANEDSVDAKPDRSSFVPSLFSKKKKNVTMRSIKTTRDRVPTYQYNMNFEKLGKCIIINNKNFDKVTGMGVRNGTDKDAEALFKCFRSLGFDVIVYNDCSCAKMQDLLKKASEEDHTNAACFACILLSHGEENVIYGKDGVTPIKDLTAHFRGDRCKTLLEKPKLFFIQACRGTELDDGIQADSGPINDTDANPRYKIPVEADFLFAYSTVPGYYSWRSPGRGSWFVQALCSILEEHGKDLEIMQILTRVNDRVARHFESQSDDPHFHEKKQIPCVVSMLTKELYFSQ

Row | Structure (SMILES) | activity change, negative = inhibition
1 | Nc1ccc(Nc2ccccc2)c(S(=O)(=O)O)c1 | -8.06% (inactive)
2 | Cc1c(CCC(=O)O)c(=O)oc2c(C)c(OCc3ccccc3Cl)ccc12 | 11.5% (inactive)
3 | C/C(CC(=O)N1CCCC1)=N\NC(=O)c1cc2ccccc2cc1O | -3.45% (inactive)
4 | O=C(Nc1ccc2nc3n(c(=O)c2c1)CCCCC3)c1c(F)ccc([N+](=O)[O-])c1F | -6.37% (inactive)
5 | Cc1cc(C=O)c(C)n1-c1cc(C(=O)O)cc(C(=O)O)c1 | -6.4% (inactive)
6 | Nc1cc(S(=O)(=O)O)cc([N+](=O)[O-])c1O | -11.1% (inactive)
7 | O=C(O)Cc1ccc(-n2cccc2)cc1 | -8.97% (inactive)
8 | COc1cc(-c2ccc(Nc3ccccc3C(=O)O)c(OC)c2)ccc1Nc1ccccc1C(=O)O | -1.45% (inactive)
9 | COc1cc(NC(=O)COC(=O)c2ccc([N+](=O)[O-])s2)cc(OC)c1OC | -7.83% (inactive)
10 | CCOC(=O)[C@H](Cc1c[nH]c2ccccc12)NC(=O)CN=[N+]=[N-] | 2.34% (inactive)
11 | O=P(c1ccccc1)(c1ccccc1)c1cc(S(=O)(=O)O)ccc1O | 0.949% (inactive)
12 | Cc1ccc(S(=O)(=O)Nc2csc(C)c2C(=O)O)cc1 | -10.4% (inactive)
13 | O=C(COC(=O)c1ccc([N+](=O)[O-])s1)Nc1ccc(F)cc1 | 1.2% (inactive)
14 | Oc1cc(NCCc2cccnc2)cc2cccnc12 | 0.565% (inactive)
15 | Cn1cnnc1SCC(=O)Nc1ncc([N+](=O)[O-])s1 | 11.3% (inactive)
16 | COCCN(C(=O)COC(=O)c1cc2c(s1)CCC2)c1c(N)n(Cc2ccccc2)c(=O)[nH]c1=O | -2.08% (inactive)
17 | CCCc1nc2c(=O)n(C)c(=O)nc-2n(C)n1 | -4.87% (inactive)
18 | CO[C@H]1CN(C)C(=O)c2cc(NC(C)=O)ccc2OC[C@@H](C)N(C(=O)CC2CC2)C[C@H]1C | -17.6% (inactive)
19 | CNS(=O)(=O)c1cccc(C(=O)OCC(=O)N2c3ccccc3NC(=O)C2(C)C)c1 | -6.61% (inactive)
